# From the supplement of paper PMC8728848
# Shown is part of a subset that was picked to be rich in the strongest signals.
# B1: Gal 4 (Mus musculus), P56470 (protein)
# chain: MAYVPAPGYQPTYNPTLPYYQPIPGGLNVGMSVYIQGVASEHMKRFFVNFVVGQDPGSDVAFHFNPRFDGWDKVVFNTLQGGKWGSEERKRSMPFKKGAAFELVFIVLAEHYKVVVNGNPFYEYGHRLPLQMVTHLQVDGDLQLQSINFIGGQPLRPQGPPMMPPYPGPGHCHQQLNSLPTMEGPPTFNPPVPYFGRLQGGLTARRTIIIKGYVPPTGKSFAINFKVGSSGDIALHINPRMGNGTVVRNSLLNGSWGSEEKKITHNPFGPGQFFDLSIRCGLDRFKVYANGQHLFDFAHRLSAFQRVDTLEIQGDVTLSYVQI
# What was measured:
# Assay in all cases: glycan array binding signal (z-score within array); higher = stronger binding
# Conditions in all cases: glycan notation: IUPAC condensed, linker removed
# [1] = target: Fuc(a1-2)Gal(b1-3)GlcNAc6S
# Outline: (§1)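 The binding signal is a Z-score computed within each array and averaged over linkers. Arrays of the same protein sequence at different concentrations or buffers were also averaged together. Data originate from 3228 arrays in the Consortium for Functional Glycomics database, kept only where the protein sequence was available.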
# [2] = target: Fuc(a1-2)Gal(b1-3)[Fuc(a1-4)]GlcNAc(b1-2)Man(a1-3)[Fuc(a1-2)Gal(b1-3)[Fuc(a1-4)]GlcNAc(b1-2)Man(a1-6)]Man(b1-4)GlcNAc(b1-4)[Fuc(a1-6)]GlcNAc(b1-4)[Fuc(a1-6)]GlcNAc
# Outline: as §1
# Fuc(a1-2)Gal(b1-4)Glc = target: Fuc(a1-2)Gal(b1-4)Glc
# Outline: as §1
# Fuc(a1-2)Gal(b1-4)GlcNAc = target: Fuc(a1-2)Gal(b1-4)GlcNAc
# Outline: as §1
# [3] = target: Fuc(a1-2)Gal(b1-4)[Fuc(a1-3)]GlcNAc
# Outline: as §1
# [4] = target: Fuc(a1-2)Gal6S(b1-4)GlcNAc
# Outline: as §1
# [5] = target: Fuc(a1-2)[Gal(a1-3)]Gal(b1-3)GlcNAc
# Outline: as §1
# [6] = target: Fuc(a1-2)[Gal(a1-3)]Gal(b1-4)[Fuc(a1-3)]GlcNAc
# Outline: as §1
# [7] = target: Fuc(a1-2)[GalNAc(a1-3)]Gal(b1-3)GlcNAc
# Outline: as §1
# [8] = target: Fuc(a1-2)[GalNAc(a1-3)]Gal(b1-3)GlcNAc(b1-2)Man(a1-3)[Fuc(a1-2)[GalNAc(a1-3)]Gal(b1-3)GlcNAc(b1-2)Man(a1-6)]Man(b1-4)GlcNAc(b1-4)GlcNAc
# Outline: as §1
# [9] = target: Fuc(a1-2)[GalNAc(a1-3)]Gal(b1-4)Glc
# Outline: as §1
# [10] = target: Fuc(a1-2)[GalNAc(a1-3)]Gal(b1-4)GlcNAc
# Outline: as §1
# [11] = target: Fuc(a1-2)[GalNAc(a1-3)]Gal(b1-4)GlcNAc(b1-2)Man
# Outline: as §1
# [12] = target: Fuc(a1-2)[GalNAc(a1-3)]Gal(b1-4)GlcNAc(b1-2)Man(a1-3)[Fuc(a1-2)[GalNAc(a1-3)]Gal(b1-4)GlcNAc(b1-2)Man(a1-6)]Man(b1-4)GlcNAc(b1-4)GlcNAc
# Outline: as §1
# [13] = target: Fuc(a1-2)[GalNAc(a1-3)]Gal(b1-4)GlcNAc(b1-3)Gal(b1-4)GlcNAc
# Outline: as §1
# [14] = target: Fuc(a1-2)[GalNAc(a1-3)]Gal(b1-4)GlcNAc(b1-3)Gal(b1-4)GlcNAc(b1-3)Gal(b1-4)GlcNAc
# Outline: as §1
# [15] = target: Fuc(a1-3)[Gal(b1-4)]GlcNAc(b1-6)GalNAc
# Outline: as §1
# [16] = target: Gal(a1-3)Gal(b1-4)[Fuc(a1-3)]GlcNAc
# Outline: as §1
# [17] = target: Gal(b1-3)GalNAc(a1-3)[Fuc(a1-2)]Gal(b1-4)Glc
# Outline: as §1
# [18] = target: Gal(b1-3)GalNAc(a1-3)[Fuc(a1-2)]Gal(b1-4)GlcNAc
# Outline: as §1
# Gal(b1-3)GlcNAc = target: Gal(b1-3)GlcNAc
# Outline: as §1
# [19] = target: Gal(b1-3)GlcNAc(b1-2)Man(a1-3)[Gal(b1-3)GlcNAc(b1-2)Man(a1-6)]Man(b1-4)GlcNAc(b1-4)GlcNAc
# Outline: as §1
# [20] = target: Gal(b1-3)[GlcNAc(b1-6)]GalNAc
# Outline: as §1
# [21] = target: Gal(b1-3)[Neu5Ac(a2-6)]GlcNAc(b1-6)Gal(b1-4)Glc
# Outline: as §1
# [22] = target: Gal(b1-4)GalNAc(a1-3)[Fuc(a1-2)]Gal(b1-4)GlcNAc
# Outline: as §1
# Gal(b1-4)GlcNAc(b1-2)Man = target: Gal(b1-4)GlcNAc(b1-2)Man
# Outline: as §1
# [23] = target: Gal(b1-4)GlcNAc(b1-3)Gal(b1-4)GlcNAc(b1-3)Gal(b1-4)GlcNAc
# Outline: as §1
# [24] = target: Gal(b1-4)GlcNAc(b1-3)Gal(b1-4)GlcNAc(b1-3)Gal(b1-4)GlcNAc(b1-3)Gal(b1-4)GlcNAc(b1-2)[Gal(b1-4)GlcNAc(b1-3)Gal(b1-4)GlcNAc(b1-3)Gal(b1-4)GlcNAc(b1-3)Gal(b1-4)GlcNAc(b1-6)]Man(a1-6)[Gal(b1-4)GlcNAc(b1-3)Gal(b1-4)GlcNAc(b1-3)Gal(b1-4)GlcNAc(b1-3)Gal(b1-4)GlcNAc(b1-2)Man(a1-3)]Man(b1-4)GlcNAc(b1-4)[Fuc(a1-6)]GlcNAc
# Outline: as §1
# [25] = target: Gal3S(b1-4)[Fuc(a1-3)]Glc6S
# Outline: as §1
binder,measurement,setting,value
B1,glycan array binding signal (z-score),[1],4.25
same,glycan array binding signal (z-score),[2],-0.312
same,glycan array binding signal (z-score),Fuc(a1-2)Gal(b1-4)Glc,-0.196
same,glycan array binding signal (z-score),Fuc(a1-2)Gal(b1-4)GlcNAc,-0.232
same,glycan array binding signal (z-score),[3],-0.234
same,glycan array binding signal (z-score),[4],-0.199
same,glycan array binding signal (z-score),[5],2.26
same,glycan array binding signal (z-score),[6],-0.266
same,glycan array binding signal (z-score),[7],4.51
same,glycan array binding signal (z-score),[8],6.91
same,glycan array binding signal (z-score),[9],5.4
same,glycan array binding signal (z-score),[10],3.27
same,glycan array binding signal (z-score),[11],4.19
same,glycan array binding signal (z-score),[12],3.77
same,glycan array binding signal (z-score),[13],4.64
same,glycan array binding signal (z-score),[14],4.02
same,glycan array binding signal (z-score),[15],-0.301
same,glycan array binding signal (z-score),[16],-0.234
same,glycan array binding signal (z-score),[17],4.95
same,glycan array binding signal (z-score),[18],3.84
same,glycan array binding signal (z-score),Gal(b1-3)GlcNAc,-0.228
same,glycan array binding signal (z-score),[19],-0.181
same,glycan array binding signal (z-score),[20],-0.234
same,glycan array binding signal (z-score),[21],-0.176
same,glycan array binding signal (z-score),[22],4.23
same,glycan array binding signal (z-score),Gal(b1-4)GlcNAc(b1-2)Man,-0.289
same,glycan array binding signal (z-score),[23],-0.171
same,glycan array binding signal (z-score),[24],-0.148
same,glycan array binding signal (z-score),[25],-0.18
